Assay outcomes as filed in PubChem.
Rows were chosen to be rich in hits. Some 7.5% of all compounds tested hit in one or more screens of this group.
NPC1 prom act: NPC1 promoter activation; Huh7 NPC1 promoter luciferase reporter, 24 h; Potency, µM (series often up to 9.22 µM), inactives show top-dose activation, actives largely listed as activators; 320,000 compounds, 2.4% hits; AID 485313; further: % of control where 0% means no effect; nearly all actives have a fitted effect of over 60% in size
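Luminescence from an NPC1 promoter-driven luciferase reporter in stably transfected Huh7 cells was measured after 24 h compound treatment at 37 °C, followed by 10 min ambient incubation with luciferase detection reagent.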
SMN2 splice up: SMN2 splice variant enhancement; Potency, µM (top dose mostly 46.1 µM), without a hit: top-dose activity change, positive = activation, usual class: activators; 210,000 compounds, 2.8% hits; HEK293 SMN2-luciferase splicing reporter, luminescence, 30-36 h; further: % of control where 0% means no effect; nearly all actives have a fitted effect of over 55% in size
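HEK293 cells carry an SMN2 […]–luciferase reporter in which exon 7 inclusion puts luciferase in frame. Cells were plated 10-12 h before compound addition, then incubated 30-36 h at 37C. ONE-Glo luminescence was read; sodium butyrate at 4.5 mM final served as control.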
ELG1 genotoxic: genotoxicity induction in ELG1-luciferase HEK293T cells; HEK293T ELG1-luciferase reporter, luminescence, 16 h; Potency, µM (titrated, usually from 46 µM), for the others: at the top dose activity change, positive = activation, most hits filed as activators; 330,000 compounds, 1.3% hits; AID 504466; further: % of control where 0% means no effect; nearly all actives have a fitted effect of over 60% in size
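After overnight (16 hr) compound treatment at 37 °C, ELG1-luciferase HEK293T cells were lysed with ONE-Glo; luminescence quantified 30 min later at room temperature.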
Rab9 promoter act: Rab9 promoter activation; Huh7 Rab9 promoter-luciferase reporter, luminescence, 24 h; Potency, µM (series often up to 9.22 µM), inactives show top-dose activation, negative = inhibition, most hits filed as activators; 320,000 compounds, 2.8% hits; further: % of control where 0% means no effect; nearly all actives have a fitted effect of over 60% in size
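Rab9 promoter-driven luciferase in stably transfected Huh7 cells; 1500 cells/well rested 2 h, exposed to compound in DMSO for 24 h at 37 °C, 5% CO2. Luminescence read 10 min after adding luciferase reagent at ambient temperature.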
FLuc counter: counter-screen for miR-21 project: firefly luciferase inhibitors or activators; P08659; purified FLuc, Km substrates, luminescence inhibition; Potency, µM (series often up to 57.5 µM), inactives show at the highest dose activity change, negative = inhibition, usual class: inhibitors; 360,000 compounds, 6.9% hits;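 further: plate controls were vehicle for no effect and reference inhibitor for full effect; nearly all actives have a fitted effect of over 55% in size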
Target sequence (P08659 whole entry, looked up): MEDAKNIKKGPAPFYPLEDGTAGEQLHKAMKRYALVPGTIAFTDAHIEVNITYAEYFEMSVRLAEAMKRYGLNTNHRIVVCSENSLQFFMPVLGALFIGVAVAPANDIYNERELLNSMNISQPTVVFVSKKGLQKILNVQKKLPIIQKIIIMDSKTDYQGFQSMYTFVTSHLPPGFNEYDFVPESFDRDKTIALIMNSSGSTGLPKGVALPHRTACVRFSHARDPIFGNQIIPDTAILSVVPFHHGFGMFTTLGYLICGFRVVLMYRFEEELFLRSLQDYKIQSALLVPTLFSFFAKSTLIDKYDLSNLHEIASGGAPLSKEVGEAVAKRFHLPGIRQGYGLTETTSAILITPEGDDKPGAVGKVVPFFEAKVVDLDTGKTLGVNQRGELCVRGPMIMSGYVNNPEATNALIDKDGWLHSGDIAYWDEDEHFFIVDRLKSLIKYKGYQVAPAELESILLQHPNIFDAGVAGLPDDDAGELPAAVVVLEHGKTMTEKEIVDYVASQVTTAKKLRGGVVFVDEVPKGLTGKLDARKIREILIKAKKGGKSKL
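Biochemical qHTS of compounds, final roughly 60 µM downward over six points, against 10 nM purified firefly luciferase using Km concentrations of substrates (10 uM D-luciferin, 10 uM ATP) in Tris acetate pH 7.5 buffer; luminescence output.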
Active calls of the source: *; ? = inconclusive; nt = no result shown; [ ] = remark or other dose. The call rests on the fitted dose curve; in most records, active means well fitted curve in the direction sought with a large enough effect; inconclusive means small, poorly fitted or top-dose-only effect, or another doubt; inactive means no such curve, though single readings can be large; an effect the other way counts as inactive or inconclusive. Potency means the concentration at half of the fitted maximal effect.

SMILES | NPC1 prom act | SMN2 splice up | ELG1 genotoxic | Rab9 promoter act | FLuc counter
COc1ccc(NC(=O)CSc2nc(N)c(C(=O)Nc3ccc(N(C)C)cc3)s2)cc1 | ? | -17% | ? | 3.2µM* | 1.3µM*
Cc1[nH]nc(Nc2ccc(O)cc2)c1[N+](=O)[O-] | -3% | nt | 6% | 8% | -14%
O=C(Cn1c(=O)n(-c2cccc(Cl)c2)c(=O)c2sc3ccccc3c21)NC1CCCCC1 | nt | 26% | nt | nt | 3%
Cc1nc(NS(=O)(=O)c2ccccc2)sc1C(=O)NNS(=O)(=O)c1ccccc1 | -4% | nt | 0% | 1% | -10%
Cc1c(Cc2ccc3c(c2)OCO3)sc(NC(=O)C2CC2)c1C(N)=O | -3% | nt | -7% | 2% | ?
Cc1ccc(Cn2c(C(=O)O)c(CNCCc3ccco3)c3ccc(C)cc32)cc1 | nt | nt | nt | nt | -2%
O=C(CCCCCNC(=O)N1CCn2c1nc1ccccc12)NCc1ccccc1Cl | -7% | nt | -3% | 0% | 15µM*
Cc1nn(-c2ccccc2)c(Cl)c1/C=N/NC(=O)c1ccnn1C | 1.4µM* | nt | 15µM* | 2.8µM* | 2.7µM*
O=C(CCl)N=c1sccn1Cc1ccccc1Cl | -52% | nt | -7% | -54% | 0%
COc1cccc(-c2nn(-c3ccc(C)cc3)cc2C(=O)N2CCc3cc(OC)c(OC)cc3C2)c1 | -3% | nt | -22% | 1% | 5.4µM*
Cc1ccccc1CC1(CO)CCCN(C(=O)CCN2CCCO2)C1 (centres undefined) | 1% | nt | 6% | 4% | ?
CC1(NC(=O)c2cccc(S(=O)(=O)N3CCN(c4ccc(F)cc4)CC3)c2)CCS(=O)(=O)C1 (centres undefined) | 3% | nt | -8% | -4% | -1%
COc1ccc(/C=N/Nc2ccccn2)cc1O | ? | nt | ? | ? | 6.7µM*
COc1ccc(OC)c(N/C=C/C(=O)c2ccccc2)c1 | ? | nt | ? | ? | 0.067µM*
COc1cc(CN(C)C)cc(C=O)c1O | -1% | nt | -4% | 1% | 2%
COc1ccc2c(c1)CCc1sc(NC(=O)c3cccc(Br)c3)nc1-2 | nt | nt | nt | nt | -13%
CCOc1ccc(NC(=O)C2CC(=O)NC(N3CCc4ccccc43)=N2)cc1 (centres undefined) | 3% | ? | 6% | -4% | 0%
Cc1ccc(C)c(NC(=S)c2nc3ccccc3s2)c1 | ? | ? | 4% | ? | ?
O=C(NCc1ccccc1)C1CC2CCCC(C1)C2=O (centres undefined) | 2% | 11% | -3% | 1% | 4%[2.3 µM]
COC(=O)c1sc(NC(=O)CSc2nnc(C(C)C)n2C)nc1C | -1% | 2% | 2% | -5% | -1%
CC(Cc1cccs1)NC(=O)Nc1ccc(Cl)cc1 (centres undefined) | ? | 14% | 5.6µM* | ? | 12µM*
O=C(NC1CCCCC1)c1ccc(Cn2c(SCc3ccccc3F)nc3cccnc32)cc1 | nt | nt | nt | nt | 8.5µM*
Cc1[nH]n(C(N)=S)c(=O)c1N=Nc1cccc(C(F)(F)F)c1 | 4µM* | nt | 5% | 19%[1.84 µM] | 9.5µM*
Cc1[nH]nc(N=CC2=C(O)CC(C)(C)CC2=O)c1-c1ccccc1 | -4% | -11% | 18% | 0% | 13µM*
CNC(=O)C1(C)C=CC2(CCCCC2)N1C(=O)OC (centres undefined) | nt | -13% | nt | nt | nt
SMILES | NPC1 prom act | SMN2 splice up | ELG1 genotoxic | Rab9 promoter act | FLuc counter
O=c1oc(-c2cccs2)nc2sc3c(c12)CCCCC3 | ? | 16µM* | 1% | ? | 1.2µM*
CC1(C)CC(=O)C2=C(C1)c1c(ccc3ccccc13)NC2c1ccc(Br)o1 (centres undefined) | -1% | -9% | -16% | -1% | 2%
COCCCNC(=O)c1ccccc1C(F)(F)F | 0% | nt | 0% | -1% | -2%
CCS(=O)(=O)C1=NN2C(=N)/C(=C\c3ccc(OC(=O)c4ccco4)c(Br)c3)C(=O)N=C2S1 | -4% | nt | 2%[9.26 µM] | -2% | 15µM*
O=C(O)c1cc(N/N=C/c2c[nH]c3ccccc23)ccc1Cl | 2µM* | nt | ? | 1.6µM* | 6.7µM*
CC(C)(C)OC(=O)NCc1ccc(NC(=O)c2nc[nH]c2C(=O)NCCN(CCNC(=O)c2[nH]cnc2C(=O)Nc2ccc(CNC(=O)OC(C)(C)C)cc2)CCNC(=O)c2[nH]cnc2C(=O)Nc2ccc(CNC(=O)OC(C)(C)C)cc2)cc1 | nt | nt | 3% | nt | nt
O=c1c2c(nc3cc(-c4ccc(F)cc4)[nH]n13)CCCC2 | ? | ? | 2.3µM* | 0.45µM* | 1.5µM*
CC1CCC(=O)N(CCSc2ccccc2)CC1 (centres undefined) | 1.1µM* | nt | ? | 0.89µM* | 5.4µM*
COCCN(C(=S)Nc1ccc(C)cc1)C(C)c1ccco1 (centres undefined) | 0% | nt | 1% | -1% | 13µM*
Cn1cc(Cl)c(C(=O)Nc2cccc(Cl)c2Cl)n1 | 18% | 56% | -1% | 26% | 0%
CCn1nc(C)c(/C=N/NC(=O)c2c[nH]c3ccccc23)c1C | ? | 18µM* | ? | 3.5µM* | ?
COc1ccc(-c2csc(NC(=O)CSc3nc(SC)ns3)n2)cc1 | ? | 22µM* | ? | 26% | ?
Cc1ccc(/C=N/N2CCN(c3ccccc3)CC2)cc1 | ? | ? | ? | 3.5µM* | -19%
O=c1c2c3n(c(=S)nc2[nH]n1-c1ccccc1)CCCCC3 | 2% | -3% | 0% | -2% | -15%
O=C(NCc1ccc2c(c1)OCO2)Nc1ccc2nsnc2c1 | 1% | nt | 1% | -3% | -14%
CCc1ccc(Nc2ncc3c(n2)CC(C)CC3=O)cc1 (centres undefined) | 2µM* | nt | ? | 1.3µM* | ?
COc1ccc2nc(NC(=O)CNS(=O)(=O)c3cccs3)sc2c1 | 2% | -5% | 1% | -6% | ?
CCOC(=O)c1ccc(NC(=O)c2ccc3c(c2)C(=O)N(CC2CCCO2)C3=O)cc1 (centres undefined) | 1% | nt | -8% | -2% | -11%
N#Cc1ccc(/C=C/C(=O)c2ccco2)cc1 | 1% | 16% | -19% | 0% | ?
O=C(O)c1ccc(-c2nc(-c3cccc(C(F)(F)F)c3)cs2)cc1 | 24% | 2% | 4% | -2% | ?
N/C(=N\OC(=O)COc1ccccc1)c1ccc(Cl)cc1 | 0% | 21% | ? | 0% | ?
O=C(Nc1nc2ccc(S(=O)(=O)N3CCCC3)cc2s1)c1cccs1 | -6% | 11% | 1% | 20% | ?
CC(C)C(=O)Nc1ccc(-c2nc3ccccc3c(=O)o2)cc1 | 9% | nt | -1% | 3% | 0.3µM*
O=[N+]([O-])c1cccc(/C=N/N2CCN(c3ccccn3)CC2)c1 | ? | nt | 17% | 3.2µM* | ?
COCCSc1ccccc1C(=O)Nc1ccccc1C(C)C | -2% | -4% | -7% | -1% | 1%
COc1ccc(S(=O)(=O)Nc2cccc(-c3ccc(N4CCCCC4)nn3)c2)cc1F | nt | nt | nt | nt | 2.7µM*
CCOC(=O)c1cn[nH]c1NC(=S)Nc1ccc(Cl)cc1 | 0.32µM* | nt | ? | 0.32µM* | 0.38µM*
